WT yeast gro inh: growth inhibition of WT yeast, mitochondrial fusion screen. mitochondrial fusion phenotypic screen, WT strain. inhibition, % at 10 µM. 190,000 compounds, 2.1% hits; in the data active = inhibition above about 58%; tested in S. cerevisiae
Insulin prom inh: TRM-6 insulin promoter activity inhibition; TRM-6 cells (human fetal islet line), insulin promoter-eGFP reporter, imaging; reporter expression induced with tamoxifen; inhibition, % at 2 µM; 130,000 compounds, 0.9% hits; AID 1273;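 active = inhibition above the mean plus 3 SD, with well images judged a real hit on visual review, cut at about 60% in these data, passing the limit was not always enough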
Lmaj promast: inhibitors of Leishmania major promastigote growth | AID 1063 | 200,000 compounds, 9% hits | Leishmania major promastigotes, resazurin fluorescence viability | inhibition, % at 10 µM; in the data active = inhibition above about 50%;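 note: promastigotes grown with compound for 44 hours at 28 °C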
ROMK primary: human ROMK K+ channel modulation, primary screen; Tet-inducible ROMK, thallium flux fluorescence; actives lie on both sides; P48048; AID 1918; B-score at 10 µM; 130,000 compounds, 2% hits;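 active = signal ratio slope over the read window, or its plate-corrected B-score, at least 3 SD from the plate mean, either direction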;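 note: B-score of the F/F0 ratio slope over 7 to 12 s after thallium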
KCC2 mod: KCC2 (human) Cl- transport modulation; KCC2 cells, thallium flux FluoZin-2 fluorescence; B-score of Tl+ flux slope (higher = more flux/activation; lower = inhibition) at 10 µM; 190,000 compounds, 2.2% hits;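 active = thallium flux slope and its plate-corrected score both differing from the plate sample mean at a set confidence after two filtering rounds, in either direction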;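 note: slope of fluorescence scaled to starting intensity during 10 to 20 s after thallium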
Ins promoter up: MIN6 insulin promoter up-regulation; z-score at 5 µM; 190,000 compounds, 0.3% hits; MIN6 insulin promoter-GFP reporter, high-content imaging; active compounds read high;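 active = z-score above 3 at 5 µM with at least 500 cells counted in the well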
Hits are given with their value. Compounds with a hit are over-represented: about 12% of the library has one in this group of screens.

What do the screens show for `Cc1ccccc1C(=O)NC1CCN(C(=O)N2CCOCC2)CC1`?
WT yeast gro inh: inactive; Insulin prom inh: 75; Lmaj promast: inactive; ROMK primary: inactive; KCC2 mod: inactive

Results for CCCCN(C)CCC(=O)Nc1ccc(C)cc1 ?
WT yeast gro inh: inactive; Insulin prom inh: inactive; Lmaj promast: 90.0; KCC2 mod: inactive; Ins promoter up: inactive

What do the screens show for `CCN1CCN(C(=S)c2ccc(Cl)c(Cl)c2)CC1`?
WT yeast gro inh: inactive; Lmaj promast: 90.4; ROMK primary: inactive; KCC2 mod: inactive; Ins promoter up: inactive

What do the screens show for `C[C@@H]1NC(=O)c2cc([N+](=O)[O-])cc(I)c2OCC[C@@H](C(=O)NC(CC(=O)O)C(N)=O)NC(=O)[C@H](CC(N)=O)NC1=O` (some centres undefined)?
WT yeast gro inh: inactive; Insulin prom inh: inactive; Lmaj promast: inactive; ROMK primary: inactive; KCC2 mod: inactive; Ins promoter up: inactive

Results for COc1ccc(CNCC(O)COc2cccc3c2OC(C)(C)C3)cc1 (centres undefined) ?
WT yeast gro inh: inactive; Lmaj promast: 86; ROMK primary: inactive; KCC2 mod: inactive; Ins promoter up: inactive

What do the screens show for `CCN(CC)S(=O)(=O)c1cc([N+](=O)[O-])ccc1NNC(=O)Nc1ccc(Cl)c(Cl)c1`?
WT yeast gro inh: inactive; Insulin prom inh: inactive; Lmaj promast: 100; KCC2 mod: inactive

How did COc1cc(/C=N/NC(=S)Nc2cccc(C(=O)O)c2)cc(OC)c1OC do in these assays?
WT yeast gro inh: inactive; Insulin prom inh: inactive; Lmaj promast: inactive; KCC2 mod: inactive; Ins promoter up: inactive

Results for Nc1nc(N2CCN(C/C=C/c3ccccc3)CC2)nc2ccccc12 ?
WT yeast gro inh: inactive; Insulin prom inh: inactive; Lmaj promast: inactive; KCC2 mod: inactive; Ins promoter up: inactive

How did O=C(CN1C(=O)S/C(=C/c2ccncc2)C1=O)N1CCOCC1 do in these assays?
WT yeast gro inh: inactive; Insulin prom inh: inactive; Lmaj promast: inactive; ROMK primary: inactive; KCC2 mod: inactive; Ins promoter up: inactive

What do the screens show for `CC1=CC(C)(C)N(C(=O)C(C)N2C(=O)c3ccccc3C2=O)c2c(C)cc(C)cc21` (centres undefined)?
Insulin prom inh: inactive; Lmaj promast: inactive; KCC2 mod: inactive; Ins promoter up: inactive

How did CCC(=O)Nc1ccc(NC(=O)c2ccccc2)nc1 do in these assays?
WT yeast gro inh: inactive; Lmaj promast: inactive; ROMK primary: inactive; KCC2 mod: inactive; Ins promoter up: inactive

How did CCN1CCN(c2cc(C)c3cc(NC(=O)c4cccnc4Cl)ccc3n2)CC1 do in these assays?
WT yeast gro inh: inactive; Insulin prom inh: inactive; Lmaj promast: 99; KCC2 mod: inactive; Ins promoter up: inactive

Results for OCCC1CN(Cc2ccc(-c3ccco3)cc2)CCN1Cc1ccsc1 (centres undefined) ?
WT yeast gro inh: inactive; Insulin prom inh: inactive; Lmaj promast: 76; ROMK primary: inactive; KCC2 mod: inactive; Ins promoter up: inactive

What do the screens show for `Cc1ccc(S(=O)(=O)N2CCN(c3ccc4nnc(-c5ccccc5)n4n3)CC2)cc1`?
WT yeast gro inh: inactive; Lmaj promast: 75; KCC2 mod: inactive; Ins promoter up: inactive

How did CCC(C)(C)n1nnnc1C(c1cccnc1)N1CCC(Cc2ccccc2)CC1 (centres undefined) do in these assays?
WT yeast gro inh: inactive; Insulin prom inh: inactive; Lmaj promast: 90; ROMK primary: inactive; KCC2 mod: inactive; Ins promoter up: inactive

How did CCN1CCN(CCCNC(=O)C(NC(=O)C2CCC(C)CC2)C(C)C)CC1 (centres undefined) do in these assays?
WT yeast gro inh: inactive; Insulin prom inh: inactive; Lmaj promast: inactive; ROMK primary: inactive; Ins promoter up: inactive

What do the screens show for `Cc1c(C)n(C)c2ccc(C(=O)Nc3cccc4ccccc34)cc12`?
WT yeast gro inh: inactive; Insulin prom inh: inactive; Lmaj promast: inactive; KCC2 mod: inactive

Results for COc1ccccc1N/C(=N/S(=O)(=O)c1ccc(C)cc1)c1ccc(Cl)cc1 ?
WT yeast gro inh: inactive; Lmaj promast: 100; ROMK primary: inactive; KCC2 mod: inactive; Ins promoter up: inactive

How did c1ccc(-c2n[nH]c(-c3ccccn3)n2)cc1 do in these assays?
WT yeast gro inh: inactive; Insulin prom inh: inactive; Lmaj promast: inactive; ROMK primary: inactive; KCC2 mod: inactive; Ins promoter up: inactive

What do the screens show for `CS(=O)(=O)N(CCc1ccccc1)CC(=O)NCc1ccc(Cl)cc1`?
WT yeast gro inh: inactive; Lmaj promast: inactive; ROMK primary: inactive; KCC2 mod: inactive; Ins promoter up: inactive

What do the screens show for `COc1ccc(C(N)=S)cc1`?
WT yeast gro inh: inactive; Insulin prom inh: inactive; Lmaj promast: inactive; ROMK primary: inactive; KCC2 mod: inactive; Ins promoter up: inactive

How did O=S(=O)(Cc1ccc(Cl)cc1)c1ccccc1-c1nnc(-c2ccccc2)o1 do in these assays?
WT yeast gro inh: inactive; Insulin prom inh: inactive; Lmaj promast: inactive; Ins promoter up: 14

How did Cn1c(Cc2ccc3c(c2)OCO3)nnc1SCC(=O)NC(C)(C)C do in these assays?
WT yeast gro inh: inactive; Insulin prom inh: inactive; Lmaj promast: inactive; ROMK primary: inactive; Ins promoter up: inactive

How did CN1CCN(C(=S)c2ccc(-c3cccc(Cl)c3Cl)o2)CC1 do in these assays?
WT yeast gro inh: inactive; Insulin prom inh: inactive; Lmaj promast: 95.1; ROMK primary: inactive; KCC2 mod: inactive; Ins promoter up: inactive

How did Cc1nc(NC2=NCN(CCCN3CCOCC3)CN2)nc2c(C)cccc12 do in these assays?
WT yeast gro inh: inactive; Insulin prom inh: inactive; Lmaj promast: 88; KCC2 mod: inactive; Ins promoter up: inactive

How did NC(=O)[C@@H]1CCCCNc2c(I)cc([N+](=O)[O-])cc2C(=O)N[C@@H](CCC(=O)O)C(=O)N[C@@H](CO)C(=O)N1 do in these assays?
WT yeast gro inh: inactive; Insulin prom inh: 60; Lmaj promast: inactive; ROMK primary: inactive; KCC2 mod: inactive; Ins promoter up: inactive

What do the screens show for `Cc1oc(-c2ccccc2F)nc1CN1CCC(C(=O)NC2CCCc3ccccc32)CC1` (centres undefined)?
WT yeast gro inh: inactive; Insulin prom inh: 86; Lmaj promast: inactive; KCC2 mod: inactive; Ins promoter up: inactive

Results for O=S(=O)(c1cccc2nsnc12)N1CCOCC1 ?
WT yeast gro inh: inactive; Insulin prom inh: inactive; Lmaj promast: inactive; KCC2 mod: inactive

Results for O=C(CSc1nc(C2CC2)nc2ccccc12)N1c2ccccc2Sc2ccccc21 ?
WT yeast gro inh: inactive; Insulin prom inh: inactive; Lmaj promast: 50; Ins promoter up: inactive

How did COc1cc(/C=N/N=C(/N)c2nonc2N)cc(Br)c1OCc1ccccc1C do in these assays?
WT yeast gro inh: inactive; Insulin prom inh: inactive; Lmaj promast: 75; ROMK primary: inactive; KCC2 mod: inactive; Ins promoter up: inactive

How did On1nnc2cc(C(F)(F)F)ccc21 do in these assays?
WT yeast gro inh: inactive; Lmaj promast: inactive; ROMK primary: inactive; KCC2 mod: inactive; Ins promoter up: inactive

Screening results from PubChem.
